The source made the active and inactive calls. Unless noted, no rule for the calls is given here.
Columns and labels:
[1] = compound effects on lung adenocarcinoma cell viability – A549, calcein-AM fluorescence, 48 h, basal, profiling panel (AID 1162); details: higher = more signal; also: test concentration not given here
[2] = compound effects on differentiated 3T3-L1 adipocyte viability – cell-based, 3T3-L1 adipocytes, calcein-AM fluorescence, 48 h, basal, profiling panel (AID 1163); details: 3T3-L1 adipocytes viability, higher = more signal; also: test concentration not given here
[3] = compound effects on hepatocellular carcinoma cell viability – HepG2, calcein-AM fluorescence, 48 h, basal, profiling panel (AID 1164); details: higher = more signal; also: test concentration not given here
[4] = compound effects on multiple myeloma cell viability – MM1S, calcein-AM fluorescence, 48 h, basal, profiling panel (AID 1165); details: higher = more signal;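 also: viability of MM1S multiple myeloma cells under basal unstimulated conditions; test concentration not given here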
[5] = calcein-AM signal in unstimulated myeloma cells – cell-based, calcein-AM fluorescence, 48 h, PK04 Diversity Set, profiling panel (AID 1166); details: RPMI8226 myeloma viability, higher = more signal;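 also: cells grown under basal conditions without added stimulus; test concentration not given here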
[6] = JC-1 mitochondrial signal, unstimulated HepG2 cells – cell-based, JC-1 fluorescence, 24 h, 100 nL compound, profiling panel (AID 1167); details: HepG2 mitochondrial potential, higher = more signal; also: test concentration not given here
[7] = JC-1 mitochondrial signal, unstimulated adipocytes – cell-based, JC-1 fluorescence, 3T3-L1 adipocytes, 24 h, 100 nL compound, profiling panel (AID 1168); details: JC-1 mitochondrial fluorescence, higher = more signal, called active from +8 up or from −8 down; also: test concentration not given here
[8] = JC-1 mitochondrial signal, unstimulated myeloma cells – cell-based, JC-1 fluorescence, RPMI8226, 24 h, 100 nL compound, profiling panel (AID 1169); details: JC-1 mitochondrial potential fluorescence, higher = more signal; also: test concentration not given here
[9] = JC-1 mitochondrial signal, unstimulated MM1S myeloma – cell-based, JC-1 fluorescence, 24 h, 100 nL compound, profiling panel (AID 1170); details: MM1S mitochondrial potential, higher = more signal; also: test concentration not given here
[10] = resazurin metabolic signal in A549 cells – cell-based, resazurin fluorescence, 24 h, PK04 Diversity Set, profiling panel (AID 1171); details: A549 viability, higher = more signal, called active from +8 up or from −8 down; also: test concentration not given here
[11] = resazurin metabolic signal in HepG2 cells – cell-based, resazurin fluorescence, 24 h, PK04 Diversity Set, profiling panel (AID 1172); details: HepG2 viability, higher = more signal; also: test concentration not given here
[12] = budding yeast growth changes without added modifier – OD600, strain BY4716, 24 h, basal condition, primary screen (AID 1173); details: S. cerevisiae BY4716 growth, OD600, 24 h; higher = more signal, called active from +8 up or from −8 down
[13] = viability profiling in MM1S myeloma cells – cell-based, resazurin fluorescence, basal, 24 h, PK04 Diversity Set, profiling panel (AID 1174); details: higher = more signal, called active from +8 up or from −8 down; also: test concentration not given here
[14] = target: Dihydroorotate dehydrogenase (quinone), mitochondrial (Plasmodium falciparum (isolate 3D7)) (UniProt Q08210); assay: inhibition of P. falciparum DHODH – biochemical, C-terminal His tag, absorbance 600 nm, primary screen (AID 1175); details: PfDHODH enzyme, DCIP absorbance 600 nm; higher = more signal, called active from +8 up or from −8 down;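 also: recombinant parasite enzyme with a five histidine tag at its C terminus; test concentration not given here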
Chain of Dihydroorotate dehydrogenase (quinone), mitochondrial (Plasmodium falciparum (isolate 3D7)) (Q08210 whole entry, looked up): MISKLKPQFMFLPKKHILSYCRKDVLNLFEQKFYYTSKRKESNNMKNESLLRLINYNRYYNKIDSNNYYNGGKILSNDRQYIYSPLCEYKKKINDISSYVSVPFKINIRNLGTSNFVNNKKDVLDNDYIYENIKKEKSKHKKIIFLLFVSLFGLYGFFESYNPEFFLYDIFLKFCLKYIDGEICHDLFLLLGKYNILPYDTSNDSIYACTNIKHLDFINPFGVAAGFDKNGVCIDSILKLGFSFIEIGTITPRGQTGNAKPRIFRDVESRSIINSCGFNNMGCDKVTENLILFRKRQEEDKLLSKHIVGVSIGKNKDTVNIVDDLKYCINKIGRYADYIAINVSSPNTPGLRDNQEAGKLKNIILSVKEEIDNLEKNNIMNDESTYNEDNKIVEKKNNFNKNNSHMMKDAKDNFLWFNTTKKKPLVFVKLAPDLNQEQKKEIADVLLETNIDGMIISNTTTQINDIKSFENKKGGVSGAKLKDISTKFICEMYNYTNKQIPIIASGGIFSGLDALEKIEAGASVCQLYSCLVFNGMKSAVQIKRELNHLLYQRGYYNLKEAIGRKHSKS

[15] = inhibition of PAO1 biofilm formation – strain PAO1, LB-PBS medium, absorbance 600 nm, primary screen (AID 1176); also: test concentration not given here; details: P. aeruginosa PAO1 growth/biofilm, A600, 12 h; higher = more signal
[16] = growth modulation of vineyard yeast isolate – strain RM11-1a, OD600, basal, 24 h, primary screen (AID 1177);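 also: cultures grown under basal conditions with no added stressor; test concentration not given here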; details: S. cerevisiae RM11-1a growth, OD600, 24 h; higher = more signal, called active from +8 up or from −8 down
[17] = growth of efflux-deficient E. coli DRC39 – strain DRC39, OD650, 24 h, E. coli filamentation inducers, primary screen (AID 1178);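 also: growth measured as culture turbidity by optical density at 650 nm; test concentration not given here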; details: E. coli DRC39 acrAB, higher = more signal, called active from +8 up or from −8 down
[18] = growth of efflux-deficient E. coli DRC39 – strain DRC39, OD650, 48 h, E. coli filamentation inducers, primary screen (AID 1179);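 also: screen aims at cell division blockers that make cells filament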; details: E. coli DRC39 delta-acrAB growth, higher = more signal, called active from +8 up or from −8 down
[19] = viability profiling in RPMI8226 myeloma cells – cell-based, resazurin fluorescence, basal, 24 h, PK04 Diversity Set, profiling panel (AID 1180); details: higher = more signal;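 also: RPMI8826 multiple myeloma cell line at 5000 cells per well; test concentration not given here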
[20] = target: E3 ubiquitin-protein ligase XIAP (Homo sapiens) (UniProt P98170); assay: small molecules binding XIAP protein – biophysical, small-molecule microarray, fluorescence 635 nm, primary screen (AID 1181); details: higher = more signal;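 also: score merges 667 nm emission and signal to noise over triplicate slides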
Chain of E3 ubiquitin-protein ligase XIAP (Homo sapiens) (P98170 whole entry, looked up): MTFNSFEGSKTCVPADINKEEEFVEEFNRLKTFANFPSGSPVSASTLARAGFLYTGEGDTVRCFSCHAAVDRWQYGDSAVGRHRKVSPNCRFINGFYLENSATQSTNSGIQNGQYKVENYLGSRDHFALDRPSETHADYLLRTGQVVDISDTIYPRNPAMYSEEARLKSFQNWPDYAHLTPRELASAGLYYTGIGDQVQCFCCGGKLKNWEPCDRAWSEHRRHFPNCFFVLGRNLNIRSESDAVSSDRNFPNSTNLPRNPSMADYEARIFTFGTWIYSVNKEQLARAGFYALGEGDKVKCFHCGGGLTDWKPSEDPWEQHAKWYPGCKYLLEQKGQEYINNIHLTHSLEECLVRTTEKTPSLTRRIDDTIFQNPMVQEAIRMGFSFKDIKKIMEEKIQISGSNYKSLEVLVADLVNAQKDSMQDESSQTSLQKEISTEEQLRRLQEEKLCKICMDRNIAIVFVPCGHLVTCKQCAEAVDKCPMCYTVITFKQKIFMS

Row | Compound | z-score [1] | z-score [2] | z-score [3] | z-score [4] | z-score [5] | z-score [6] | z-score [7] | z-score [8] | z-score [9] | z-score [10] | z-score [11] | z-score [12] | z-score [13] | composite z-score [14] | z-score [15] | z-score [16] | z-score [17] | z-score [18] | z-score [19] | composite z-score [20]
1 | O=C1OCCC=C[C@H]2OC34C=CCN(Cc5ccccc5)C(=O)[C@H]3N(CCCCCO)C(=O)[C@@H]4C12 (stereo not given in full) | 0.412 | -0.0568 | 0.889 | 1.81 | 0.593 | 0.756 | 0.498 (inactive) | 0.231 | -0.967 | 0.872 (inactive) | 1.12 | -0.266 (inactive) | 1.61 (inactive) | -1.12 (inactive) | 0.357 (inactive) | 0.484 (inactive) | 1.24 (inactive) | 0.927 (inactive) | 1.4 | 0.13
2 | CN1C(=O)C2C=CC(C(O)c3ccccn3)N(Nc3ccccc3)C2C1=O (stereo not given) | 0.169 | -0.103 | -0.164 | -0.309 | 0.497 | -0.562 | -0.234 (inactive) | 0.184 | 0.0223 | -0.205 (inactive) | -1.03 | 0.727 (inactive) | -0.467 (inactive) | 1.42 (inactive) | 1.28 (inactive) | 1.57 (inactive) | -0.206 (inactive) | -0.387 (inactive) | -0.878 | 0.742
3 | CCOC(=O)C1=C[C@@H](C(C)C)N(S(=O)(=O)c2ccc(C)cc2)[C@H]1c1ccc(C(C)C)cc1 | 0.012 | 0.256 | -0.493 | -0.955 | -2.18 | 7.47 | -0.0264 (inactive) | -0.0684 | -0.776 | 3.1 (inactive) | 0.346 | 1.05 (inactive) | 0.52 (inactive) | -1.11 (inactive) | -0.281 (inactive) | 0.55 (inactive) | -0.558 (inactive) | 0.399 (inactive) | 0.548 | -0.192
4 | COCCOC(=O)N1C(=O)[C@@]2(c3cc(C#CCC(C(=O)OC)C(=O)OC)ccc31)[C@H](c1ccccc1OCCO)N1[C@H](c3ccccc3)[C@H](c3ccccc3)OC(=O)[C@H]1[C@@H]2C(=O)N1CCc2cc(OC)c(OC)cc2C1 | 0.178 | 1.76 | -0.821 | -0.906 | -0.756 | -0.0323 | 2.21 (inactive) | -0.833 | -0.702 | 1.34 (inactive) | 1.68 | 0.983 (inactive) | 1.58 (inactive) | -0.857 (inactive) | 1.45 (inactive) | 1.16 (inactive) | 0.252 (inactive) | -0.441 (inactive) | 1.78 | 0.314
5 | N#Cc1ccc(NN2C(C(O)c3cccs3)C=CC3C(=O)N(c4ccccc4)C(=O)C32)cc1 (stereo not given) | 0.594 | -0.327 | 1.01 | -0.0964 | -0.598 | -0.307 | -0.0937 (inactive) | 0.49 | -0.218 | 0.234 (inactive) | -0.375 | -1.97 (inactive) | 0.0171 (inactive) | -1.41 (inactive) | 1.08 (inactive) | -1.59 (inactive) | 0.766 (inactive) | 1.36 (inactive) | 0.131 | -0.126
6 | CCN(CC)c1ccc(N2CC=CC34O[C@@H]5/C=C\CCCOC(=O)C5[C@H]3C(=O)N(C(CO)C(C)C)[C@@H]4C2=O)cc1 (stereo not given in full) | -0.0889 | 0.102 | 0.825 | 0.905 | -0.62 | -0.243 | -0.0916 (inactive) | 0.139 | -0.26 | -0.506 (inactive) | -0.211 | 0.282 (inactive) | -0.2 (inactive) | -0.952 (inactive) | -0.36 (inactive) | 0.831 (inactive) | -0.0034 (inactive) | 0.0801 (inactive) | -0.0389 | 0.336
7 | CC(=CC1CCCCC1)[C@@H](NC(=O)c1ccc(C(F)(F)F)cc1)c1ccc(-c2ccccc2)cc1 | -0.165 | -0.791 | -0.839 | -1.5 | -2.06 | -2.33 | -1.09 (inactive) | -0.515 | -0.693 | 0.334 (inactive) | 0.0536 | 1.08 (inactive) | -0.549 (inactive) | -0.468 (inactive) | 1.31 (inactive) | 0.088 (inactive) | -1.16 (inactive) | -0.822 (inactive) | -0.18 | -0.115
8 | C=CCOC(=O)[C@@H]1[C@H]2C(=O)O[C@H](c3ccccc3)[C@H](c3ccccc3)N2[C@H](c2ccc(OCCOC(=O)[C@@H]3C[C@@H]4C(=O)NCC(=O)N4[C@@H]3c3cccc(OCCO)c3)cc2)[C@@]12C(=O)Nc1ccc(I)cc12 | 0.0646 | 0.904 | 0.646 | -0.0922 | 0.129 | -0.941 | 1.47 (inactive) | -0.446 | -1.08 | 0.0716 (inactive) | 0.0068 | 1.24 (inactive) | 0.132 (inactive) | -0.173 (inactive) | 2.17 (inactive) | 1.65 (inactive) | 0.451 (inactive) | 0.17 (inactive) | 0.487 | 0.0586

Reference: PubChem BioAssay
